This is an account of results in PubChem BioAssay (NCI).

Compounds without any hit were thinned out: in the full panel of roughly 83,000, 20% have a hit.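 Single-dose data. Exposure time 48 hours. Values below 10 considered active.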 Unmarked numbers belong to inactive results. The source made the active and inactive calls.

Some test systems named below: HCT-15 colon; HT29 colon; SNB-75 CNS; U251 CNS; PC-3 prostate; SK-MEL-5 melanoma; UACC-62 melanoma; SK-MEL-28 melanoma; SK-MEL-2 melanoma; EKVX NSCLC; SN12C renal; UO-31 renal; TK-10 renal; CAKI-1 renal; A498 renal; CCRF-CEM leukemia; MOLT-4 leukemia; LOX IMVI melanoma; ACHN renal; SNB-19 CNS.
What all share (assay): NCI-60 one-dose screen, 48 h (100 = growth as untreated, 0 = no growth, -100 = all killed)
Conditions in all cases: 10 µM unless noted

In the case of `COC(=O)/C=C1/SC(N2N=C(c3cccs3)CC2c2ccc(F)cc2)=NC1=O` (stereo not drawn), the growth in the assay on HCT-15 colon was -9.66% (active); in the assay on HT29 colon it was 13.3%; in the assay on SNB-75 CNS it was 48%; in the assay on U251 CNS, 22.1%; with PC-3 prostate it was 64.5%; in the assay on SK-MEL-5 melanoma, 54.1%. Besides, the growth was 56.8% in the assay on UACC-62 melanoma; 43.8% in the assay on SK-MEL-28 melanoma; 80.9% in the assay with SK-MEL-2 melanoma; 94% in the assay on EKVX NSCLC; 56% in the assay on SN12C renal; 52.6% in the assay with UO-31 renal. The growth was 78.5% in the assay with TK-10 renal; 77% in the assay with CAKI-1 renal; 80.5% with A498 renal; 8.74% (active) with CCRF-CEM leukemia; -3.67% (active) in the assay with MOLT-4 leukemia.
Take `O=C(NCc1cccnc1)/C(=C\c1ccc(Br)cc1)S(=O)(=O)c1ccccc1`: the growth in the assay with HCT-15 colon was -33.2% (active); in the assay with HT29 colon it was -72.2% (active); with SNB-75 CNS, 9.38% (active); with U251 CNS it was -87.1% (active); in the assay on PC-3 prostate, -0.986% (active); in the assay with SK-MEL-5 melanoma, -17.9% (active). The growth was -31.3% (active) in the assay on UACC-62 melanoma; -89.5% (active) in the assay on LOX IMVI melanoma; -39.3% (active) in the assay on SK-MEL-28 melanoma; -44% (active) in the assay on SK-MEL-2 melanoma; 11.1% in the assay on EKVX NSCLC; -30.2% (active) with SN12C renal. For the same compound, the growth with UO-31 renal is 10.7%; in the assay with TK-10 renal it was -59.4% (active); in the assay with ACHN renal, -15.3% (active); with CAKI-1 renal it was -2.88% (active); in the assay with A498 renal, -20.4% (active); with CCRF-CEM leukemia, 25.2%. Besides, the growth in the assay with MOLT-4 leukemia is 64.1%.
Consider `N#Cc1cc(-c2ccnc(Nc3ccc(NC(=O)CCl)cc3)n2)ccc1N1CCCC1`, for which the growth is -45.7% (active) in the assay on HCT-15 colon; -56.9% (active) with HT29 colon; -17.5% (active) in the assay on SNB-75 CNS; -33.1% (active) with U251 CNS; 8.3% (active) in the assay on PC-3 prostate; -96% (active) in the assay on SK-MEL-5 melanoma. Besides, the growth in the assay on UACC-62 melanoma was -71.3% (active); in the assay with LOX IMVI melanoma it was -84.8% (active); in the assay with SK-MEL-28 melanoma, -52.4% (active); with SK-MEL-2 melanoma, -39.9% (active); in the assay with EKVX NSCLC, 12%; in the assay on SN12C renal, -39.4% (active). The growth is -71.9% (active) with UO-31 renal; 9.16% (active) with TK-10 renal; -24.6% (active) with ACHN renal; -40.4% (active) in the assay with CAKI-1 renal; 16.1% with A498 renal; 0.0905% (active) with CCRF-CEM leukemia. In addition, the growth in the assay with MOLT-4 leukemia is -7.09% (active).
Regarding `N#Cc1c(N)nnn1Cc1cc(=O)oc2ccc(O)cc12`, the growth in the assay on HCT-15 colon was 110%; in the assay with HT29 colon, 102%; in the assay on SNB-75 CNS, 100%; in the assay with U251 CNS it was 103%; in the assay with PC-3 prostate it was 97.3%; in the assay with SK-MEL-5 melanoma, 97.9%. In addition, the growth in the assay with UACC-62 melanoma is 99.9%; with LOX IMVI melanoma, 102%; in the assay on SK-MEL-28 melanoma it was 112%; in the assay on SK-MEL-2 melanoma it was 117%; in the assay with EKVX NSCLC it was 117%; in the assay with SN12C renal, 106%. The growth was 90.5% in the assay on UO-31 renal; 104% in the assay with TK-10 renal; 106% in the assay on ACHN renal; 107% in the assay with CAKI-1 renal; 102% with A498 renal; 93.8% in the assay on CCRF-CEM leukemia. Besides, in the assay with MOLT-4 leukemia, the growth was 109%.
Regarding `CCN(CC)CC#CCOC(=O)[C@]1(C)CCC[C@]2(C)c3ccc(C(C)C)cc3CC[C@@H]12`, the growth was 52.4% in the assay with HCT-15 colon; 46.5% in the assay on HT29 colon; 97.5% in the assay with SNB-75 CNS; 79.7% in the assay on U251 CNS; 64.3% in the assay on PC-3 prostate; 77.1% with SK-MEL-5 melanoma. In addition, the growth in the assay on UACC-62 melanoma is 71.8%; in the assay with LOX IMVI melanoma, 92.6%; in the assay on SK-MEL-28 melanoma it was 84.8%; with SK-MEL-2 melanoma, 98.6%; in the assay on EKVX NSCLC it was 86.6%; with SN12C renal, 83.8%. For the same compound, the growth with UO-31 renal is 65%; in the assay on TK-10 renal, 102%; with ACHN renal it was 92.1%; with CAKI-1 renal, 94.5%; with A498 renal it was 82.9%; in the assay on CCRF-CEM leukemia, 4.53% (active). Also, the growth in the assay on MOLT-4 leukemia was 82.9%.
For `Cc1nc2sc(C(=O)Nc3cccc4ccccc34)c(N)c2cc1C(=O)/C=C/c1ccccc1`, the growth in the assay with HCT-15 colon is -63.3% (active); in the assay with HT29 colon, -47.9% (active); with SNB-75 CNS it was 8.27% (active); in the assay on U251 CNS, -67.3% (active); in the assay with PC-3 prostate, -8.41% (active); in the assay with SK-MEL-5 melanoma, -17.8% (active). Further, the growth was 7.54% (active) with UACC-62 melanoma; -73.1% (active) with LOX IMVI melanoma; 23.6% in the assay with SK-MEL-28 melanoma; 27% in the assay on SK-MEL-2 melanoma; 41.1% with EKVX NSCLC; -44.3% (active) in the assay with SN12C renal. Further, the growth with UO-31 renal is -82.6% (active); in the assay on TK-10 renal it was 4.36% (active); with ACHN renal, 5.45% (active); with CAKI-1 renal, -60.6% (active); in the assay on A498 renal, -5.08% (active); with MOLT-4 leukemia it was 18.4%.
For `Clc1ccc2c(NCCN3CCN(c4ccnc(N5CCCC5)n4)CC3)ccnc2c1`, the growth with HCT-15 colon was 0.29% (active); with HT29 colon it was 6.82% (active); in the assay with SNB-75 CNS it was 90.7%; in the assay on SNB-19 CNS it was 53.7%; in the assay on U251 CNS, 6.81% (active); with PC-3 prostate, 58.6%. In addition, the growth in the assay on SK-MEL-5 melanoma was -16.8% (active); in the assay with LOX IMVI melanoma, -70.1% (active); in the assay on SK-MEL-2 melanoma it was 92.4%; in the assay with EKVX NSCLC it was 63%; in the assay with SN12C renal, 57.2%; with UO-31 renal, 25.8%. Also, the growth with TK-10 renal is 52.5%; with ACHN renal it was 55.6%; in the assay with CAKI-1 renal, 27.7%; in the assay on A498 renal, 51.5%; with CCRF-CEM leukemia, 51.1%; in the assay with MOLT-4 leukemia, 47.2%.
With `COCCOc1cc2ncnc(N3CCN(S(=O)(=O)c4ccccc4Cl)CC3)c2cc1OCCOC`, the growth in the assay on HCT-15 colon is 52.3%; in the assay with HT29 colon it was 81.8%; in the assay on SNB-75 CNS it was 88.2%; in the assay with U251 CNS it was 90.1%; in the assay on PC-3 prostate it was 71.2%; with SK-MEL-5 melanoma, 58.8%. For the same compound, the growth in the assay on UACC-62 melanoma was 61%; in the assay on LOX IMVI melanoma, 83.1%; in the assay with SK-MEL-28 melanoma, 82.8%; in the assay on SK-MEL-2 melanoma it was 88.1%; with EKVX NSCLC it was 90.9%; in the assay on SN12C renal it was 105%. For the same compound, the growth in the assay on UO-31 renal was 70%; in the assay on TK-10 renal, 98.9%; with ACHN renal, 97.5%; in the assay on CAKI-1 renal, 86.6%; with A498 renal, 54.9%; in the assay with CCRF-CEM leukemia, 79%. Moreover, in the assay on MOLT-4 leukemia, the growth was 65.2%.
